Shown is part of a subset that was picked to be rich in hits.
TbPYK inhibitor – inhibitors of Trypanosoma brucei pyruvate kinase | 410,000 tested, 0.12% active | AID 624173 | Q57TT1 | Potency, µM (highest dose often 76.8 µM), inactives show at the top dose activity, negative = inhibition, actives largely listed as inhibitors | TbPYK enzyme, Kinase-Glo Plus ATP luminescence, 45 min; further: potency means the concentration at half of the fitted maximal effect; on the % scale 0 is the no-effect control and ±100 the full control effect; nearly all actives have a fitted effect of over 50% in size
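Readout: single end-point luminescence (Kinase-Glo Plus, 10 min). Reaction conditions were TbPYK/substrate plus 130 uM ADP, 45 min at RT, pH 7.2 TEA buffer. No-enzyme wells served as controls, and data were normalized before concentration-response fitting.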
Cycloheximide cs – affects cycloheximide protein synthesis inhibition readout, counter-screen | cell reporter, cycloheximide protein synthesis inhibition counterscreen | max response, % | 300,000 tested, 12% active | AID 2314; in the data active means max response mostly above about 13%, no sharp cut-off; inactive means mostly below about 14%; further: read at 38.3 µM for the half of the compounds with a filed dose; 0% is about no effect
FBPA Giardia inh – inhibitors of Giardia lamblia fructose-1,6-bisphosphate aldolase; A8B2U2; purified Giardia FBPA; Potency, µM (doses to about 59.6 µM), for the others: at the highest dose activity, negative = inhibition, most hits filed as inhibitors; 290,000 tested, 0.71% active; AID 2451; further: potency means the concentration at half of the fitted maximal effect; on the % scale 0 is the no-effect control and ±100 the full control effect; nearly all actives have a fitted effect of over 55% in size
Target sequence (A8B2U2 whole entry, looked up): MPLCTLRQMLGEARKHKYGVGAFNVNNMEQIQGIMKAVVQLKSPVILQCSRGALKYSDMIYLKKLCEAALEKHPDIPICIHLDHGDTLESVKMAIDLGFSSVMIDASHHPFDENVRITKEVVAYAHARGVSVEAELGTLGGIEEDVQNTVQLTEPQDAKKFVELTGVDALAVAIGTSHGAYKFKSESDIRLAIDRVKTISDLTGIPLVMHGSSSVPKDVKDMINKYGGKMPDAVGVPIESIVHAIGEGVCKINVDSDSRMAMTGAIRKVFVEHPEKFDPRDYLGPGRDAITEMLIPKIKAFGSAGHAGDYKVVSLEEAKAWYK
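Giardia FBPA (40 nM reagent) was preincubated 10 min at RT with compound (up to 57.5 uM final), then substrate plus GAPDH/TPI/NAD/arsenate coupling system with diaphorase/resazurin was added; resorufin fluorescence (525/598 nm) was read after 20 min.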
RE007 growth inh – less growth of the S. pombe RE007 Vpr strain | Potency, µM (doses to about 92.2 µM), without a hit: at the highest dose activity change, negative = less growth, most hits filed as inhibitors | S. pombe RE007 Vpr strain, BacTiter-Glo ATP luminescence, 24 h | 360,000 tested, 0.21% active; active means well fitted falling curve with a large enough effect; inconclusive means small, poorly fitted or top-dose-only effect; inactive means no such curve, though single readings can be large or run the other way; further: potency means the concentration at half of the fitted maximal effect; on the % scale 0 is the no-effect control and ±100 the full control effect; nearly all actives have a fitted effect of over 50% in size
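Fission yeast strain RE007, carrying one chromosomally integrated HIV-1 vpr copy, was seeded at OD 0.01 in PMG+AL medium with 23 nL pinned compound. After 24 h at 30 °C and 99% humidity, viability was read by BacTiter-Glo luminescence.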
Shiga inhibitor – inhibitors of Shiga toxin in Vero cells; Vero cells, Shiga toxin protein synthesis inhibition reporter; AID 2315; 290,000 tested, 9.2% active; inhibition, % at 38.7 µM; in the data active means inhibition mostly above about 28%, no sharp cut-off; inactive means mostly below about 43%; further: 0% is about no effect
LmPK inh – blocks Leishmania mexicana pyruvate kinase activity. purified LmPK, Kinase-Glo ATP luminescence, 1 h. Q27686. Potency, µM (top dose mostly 57.5 µM), inactives show top-dose activity change, negative = inhibition, actives largely listed as inhibitors. 290,000 tested, 0.37% active; further: potency means the concentration at half of the fitted maximal effect; on the % scale 0 is the no-effect control and ±100 the full control effect
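Pyruvate kinase activity monitored as ATP production (luciferase luminescence). Conditions: 0.1 nM enzyme, 0.5 mM PEP, 0.1 mM ADP, 1 h, RT; normalized against uninhibited and no-enzyme wells.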
Starred values were filed as active, the others as inactive; ? = inconclusive; · = no result shown; + = active, no number; [ ] = dose if it differs, or a comment. Unless noted, the call rests on the fitted dose curve; in most records, active means well fitted curve in the direction sought with a large enough effect; inconclusive means small, poorly fitted or top-dose-only effect, or another doubt; inactive means no such curve, though single readings can be large; an effect the other way counts as inactive or inconclusive.

SMILES	TbPYK inhibitor	Cycloheximide cs	FBPA Giardia inh	RE007 growth inh	Shiga inhibitor	LmPK inh
CCOC(=O)/C(C#N)=C1/C=CN(c2ccc(C)cc2)C=N1	2%	29*	2%	1%	64*	8%
COCCCN=C1NN=C(c2cc(C)n(Cc3ccccc3Cl)c2C)CS1	?	22*	-9%	-17%	45*	-3%
CCc1ccc(C(=O)Cn2ncc(Cl)c(Cl)c2=O)cc1	-6%	17*	3%	6%	24	2%
Cc1cccc(NC(=S)NNC(=O)c2ccco2)c1	-16%	23*	24%	11%	+	3%
CC(C)NCC(O)COCCOc1ccc(Br)cc1 (centres undefined)	-2%	-2	0%	1%	-3	-1%
Cc1c(C(=O)N/N=C/c2cccs2)nnn1-c1nonc1N	0%	6	-9%	-18%	52*	2%
O=C1c2ccccc2C(=O)C1Cc1cccc2ccccc12	-5%	20*	?	-22%	66	20%
COc1ccc(CCNC(=O)c2ccc(CN3CCC(Cc4ccccc4)CC3)cc2)cc1	-14%	7	-1%	-4%	-3	3%
NC(=O)c1ccc(NC(=O)c2cccc(Oc3ccccc3)c2)cc1	-4%	7	-1%	22%	102	8%
Nc1nnc(SCc2c(F)cccc2Cl)s1	-1%	12	0%	-1%	33	0%
Cc1ccc(OCC(=O)Nc2cccc(C)n2)c(C)c1	-2%	36*	-1%	-4%	77*	-11%
CCOc1ccc(C(=O)Nc2cccc(NC(=O)c3ccc(C(C)(C)C)cc3)c2)cc1Br	1%	·	·	·	·	·
CC(=O)OCC1=C(C(=O)O)N2C(=O)[C@@H](NC(=O)Cc3ccccc3)[C@H]2SC1	-2%	·	·	-7%	·	·
CCN(CC)CCNC(=O)c1sc2nc3n(c(=O)c2c1C)CCCCC3	-6%	·	·	·	·	·
Cc1cc(C)nc(SCC(=O)n2c3c(c4ccccc42)CCCC3)n1	2%	-5	-10%	2%	13	-2%
O=c1n(Cc2ccccc2Cl)nc2n1-c1ccccc1SC2	-1%	48*	2%	-17%	40*	2%
Cc1cc(C(=O)CN2CCC(C)CC2)c(C)n1-c1ccc(F)cc1	-1%	32*	0%	-13%	22*	6%
COc1ccc(-c2[nH]n(-c3ccc([N+](=O)[O-])cc3)c(=O)c2C=NCCN2CCNCC2)cc1	·	7	?	·	-13	16µM*
COc1cccc(N2CCN(c3cnc4ccccc4n3)CC2)c1	-2%	36*	-9%	-16%	94*	4%
CCOC(=O)c1[nH]c(C)c(CCC(=O)Nc2ccc(C)cc2Cl)c1C	2%	·	·	·	·	·
CC(=O)c1ccc(OCc2cc(C(=O)N3CC[C@@H]4CCCC[C@H]4C3)no2)cc1	5%	75*	-6%	-5%	104*	-1%
COc1cc2oc(=O)c(CC(=O)NCc3ccc(OC)c(OC)c3)c(C)c2cc1Cl	-4%	·	·	·	·	·
Nc1cc(C(F)(F)F)ccc1S(=O)(=O)Nc1cccc2c1NCCC2	·	-7	·	·	-4	·
CCOC(=O)C1(Cc2cccc(Cl)c2)CCCN(C(=O)CCSC)C1 (centres undefined)	1%	22*	3%	0%	29	-3%
C(=C\c1nc(-c2ccncc2)no1)/c1ccccc1	4%	-1	1%	-11%	1	1%
SMILES	TbPYK inhibitor	Cycloheximide cs	FBPA Giardia inh	RE007 growth inh	Shiga inhibitor	LmPK inh
CN(C(=O)Cc1ccccc1OC(=O)c1ccccc1)c1ccccc1I	·	-2	17%	·	-7	·
CN(C)C(=O)c1ccc(-c2ccc3ncnc(NCCN4CCOCC4)c3c2)cc1	·	·	7%	·	·	·
CC(=O)OCCNc1cc(N2CCN(C)CC2)c2noc3c2c1C(=O)c1ccccc1-3	?	0	?	-10%	-2	-23%
CCOC(=O)c1cccc(NC(=O)c2nn(-c3ccc(OC)cc3)c(=O)c3c2c2ccccc2n3C)c1	-3%	·	·	·	·	·
Cc1ccccc1CN1CCC(n2nccc2NC(=O)c2ccc3c(c2)OCO3)CC1	-7%	21	·	-3%	34*	-7%
Cc1ccc(-c2cc(C(=O)Nc3ccc4c(c3)OCCO4)c3ccccc3n2)cc1	6%	55*	0%	-18%	125*	-2%
O=C(Cc1csc(-c2ccccc2)n1)NCc1cccs1	-1%	24*	0%	10%	37*	2%
CCc1ccc(OCC(=O)Nc2ccc(-c3nc4ncccc4o3)cc2)cc1	2%	·	·	·	·	·
Cc1ccc(NC(=O)CC2Sc3ccc(C(F)(F)F)cc3NC2=O)cc1 (centres undefined)	21%	·	·	·	·	·
CS(=O)(=O)N1CCC(Oc2ccccc2C(=O)NC2CCCCCC2)CC1	3%	17*	-1%	-19%	13	3%
Nc1c(-c2ccc(Cl)cc2)cnc2c(-c3ccccc3)cnn12	2%	36*	7%	6%	89*	-1%
CS(=O)(=O)Nc1cccc(-c2nccc(-n3ccnc3)n2)c1	·	·	-1%	·	·	·
Cc1cc(N/N=C/c2ccc(F)cc2)nc(NCc2ccccc2)n1	0%	22*	0%	-21%	46*	-8%
C=CCn1c(O)c(C(C)=Nc2cccc(C(F)(F)F)c2)c(=O)[nH]c1=O	3%	-3	-13%	1%	-14	13%
CCOc1ccc2[nH]c(=O)c(C(c3nnnn3Cc3ccco3)N3CCN(C)CC3)cc2c1 (centres undefined)	-5%	29*	0.89µM*	6%	96*	-6%
Cc1cccc(NC(=O)c2cc(S(=O)(=O)NCc3ccco3)ccc2F)c1C	-6%	47*	11%	5%	63*	-2%
Cc1ccccc1NC(=O)c1c(C)oc2ccc(O)c(CN3CCOCC3)c12	-2%	·	·	·	·	·
CCN(Cc1ccncc1)C(=O)c1cc(COc2c(C)cccc2C)on1	1%	11*	1%	0%	41*	-6%
Nc1nc(SCc2ccccc2Cl)ns1	2%	17*	-12%	-29%	58*	4%
CC(=O)c1ccc(NC(=O)c2cccc(NC(=O)c3ccccc3)c2)cc1	-10%	23*	-4%	-7%	·	-2%
O=C(/C=C/c1ccc(OC(F)F)cc1)OCC(=O)N1CCN(C(=O)c2ccco2)CC1	2%	-1	0%	-13%	-11	-3%
O=C(NCc1ccccc1)c1csc(-c2cccnc2)n1	3%	2	4%	0%	4	0%
Clc1ccc(-n2ncc3c(NCC4CCCO4)ncnc32)cc1 (centres undefined)	2%	40*	-4%	-14%	50*	-3%
O=C(O)c1ccc(-c2nnc(-c3ccc([N+](=O)[O-])cc3)o2)cc1	3%	9	-2%	6%	-10	2%
COc1ccc(-c2cn3c(n2)CCC3)cc1	-3%	38*	-3%	-21%	54*	-12%
C=CCN1N=C(/C=C/c2ccc(OC)cc2)CCC1=O	2%	54*	6%	19%	115*	-5%
COc1ccccc1Nc1nc2ccccc2n2cnnc12	3%	-2	0%	-4%	28	9%
Cc1cc(C)cc(NC(=O)c2ccc(CSc3nnnn3C)cc2)c1	1%	-4	-15%	10%	14	-5%

From PubChem BioAssay
